Consider 39 molecules from PubChem BioAssay (NCATS).

Where “and” joins values, the source holds several entries; their conditions need not be identical. Equal values may be shown once. Records with an inconclusive call do not appear. Calls of active or inactive are those of the source. The call rests on the fitted dose curve; in most records, active means well fitted cell-killing curve with a large enough effect; inconclusive means small, poorly fitted or top-dose-only effect; inactive means flat fitted curve, though single readings scatter.
Potency means the concentration at half of the fitted maximal effect.

The nature of one experiment: Cellular viability qHTS for adrenocortical cancer (ACC) cell line SW-13 (AID 1963989). Further: nearly all actives have a fitted effect of over 65% in size.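 On activity (max response): cells grown in serum-free medium with ITS supplement; on the % scale 0 is the no-effect control and ±100 the full control effect.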 The settings on record: SW-13 ACC cells viability, CellTiter-Glo, 48 h; activity (max response): active compounds read low. The essentials: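 Here, serum-free SW-13 cultures were dosed up to 46 uM. Following 48 h, ATP-dependent luminescence (CellTiter-Glo) reported viable cells, and logistic modeling produced IC50 values.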
A general note: qHTS replaces the single test concentration by a dilution series.
In the case of `CCC(COC(=O)c1cc(OC)c(OC)c(OC)c1)(c1ccccc1)N(C)C` (centres undefined), the activity (max response) is -2.65% (inactive). Still for that read-out and setting: for `CCCOC(=O)Cc1ccc(OCC(=O)N(CC)CC)c(OC)c1` the value was 10.7% (inactive). `CCN(CC)CCN1C(=O)CN=C(c2ccccc2F)c2cc(Cl)ccc21`: the activity (max response) is 2.24% (inactive).

`Clc1ccc(CSC(Cn2ccnc2)c2ccc(Cl)cc2Cl)cc1` (centres undefined): the Potency was 8.2 µM (active). In the case of `CCOC(=O)C(c1c(O)c2ccccc2oc1=O)c1c(O)c2ccccc2oc1=O`, the activity (max response) was 16.4% (inactive). For the molecule `CCOCCOC(C)=O`, the activity (max response) was 7.41% (inactive). Same read-out and setting: for `CC(Cc1ccc2c(c1)OCO2)NO` (centres undefined) the value was -5.75% (inactive); for `CC(C)c1c(CN(C)C(C)Cc2ccccc2)n(C)n(-c2ccccc2)c1=O` (centres undefined), 5.24% (inactive); for `Cc1ccc(-c2nc3ccc(C)cn3c2CC(=O)N(C)C)cc1`, -1.33% (inactive).

With `O=C(CBr)Nc1ccc(Cl)cc1C(=O)c1ccccc1F`, the activity (max response) is -3.92% (inactive). For `O=S(=O)(O)C(F)(F)C(F)(F)C(F)(F)C(F)(F)F`, the activity (max response) was 12.3% (inactive). For the molecule `CCCN1CCC[C@@H]2Cc3[nH]ncc3C[C@H]21`, the activity (max response) is 1.08% (inactive). The same measure, in the same setting: for `COc1ccc2c(C(=O)c3ccc(Cl)cc3)c(C)n(CC(=O)O)c2c1` the value was 8.1% (inactive).

`O=[N+]([O-])c1cc([N+](=O)[O-])c2ccccc2c1`: the activity (max response) was -5.95% (inactive). Same read-out and setting: for `CCN(CC)Cc1nccn1-c1ccc([N+](=O)[O-])cc1C(=O)c1ccccc1Cl` the value was -3.26% (inactive); for `C[C@]12CC[C@H](O)CC1=CC[C@@H]1[C@@H]2CC[C@]2(C)C(=O)CC[C@@H]12`, 3.86% (inactive) and -7.41% (inactive); for `Oc1ccccc1-c1ccccc1`, -7.15% (inactive). On the same count and under the same terms, for `Nc1ccc(N)cc1` the value was 5.64% (inactive); for `CC(CCc1ccccc1)NC(C)C(O)c1ccc(O)cc1` (centres undefined), -14.3% (inactive); for `O=C(Nc1ccccc1-c1ccc(Cl)cc1)c1cccnc1Cl`, -12.7% (inactive). On the same count and under the same terms, for `C#C[C@]1(O)CC[C@H]2[C@@H]3CCC4=CC(=O)CC[C@]4(C)[C@H]3CC[C@@]21C` the value was 3.93% (inactive); for `C[C@]12CC[C@H]3[C@@H](CCC4=CC(=O)CC[C@@H]43)[C@@H]1CC[C@@H]2OC(=O)CCc1ccco1`, -19.1% (inactive). Regarding `C[C@@H]1CC[C@H]2[C@@H](C)C(=O)O[C@@H]3O[C@@]4(C)CC[C@@H]1[C@]32OO4`, the activity (max response) was -4.33% (inactive) and -19.2% (inactive). The same measure, in the same setting: for `O=C(CCCN1CCC(n2c(=O)[nH]c3ccccc32)CC1)c1ccc(F)cc1` the value was -18.7% (inactive). With `Nc1c(Cl)c(Cl)c(Cl)c(Cl)c1Cl`, the activity (max response) is -9.89% (inactive). Same read-out and setting: for `CCOP(=O)(NC(C)C)Oc1ccc(SC)c(C)c1` (centres undefined) the value was -12.8% (inactive); for `COc1cc(C)[nH]c(=O)c1CNC(=O)c1c(C)n([C@H](C)C2CCN(CC(F)(F)F)CC2)c2ccccc12`, 8.69% (inactive). For `CCN[C@@H](C)Cc1ccccc1`, the activity (max response) was -5.58% (inactive). Same read-out and setting: for `CN1CCc2cc(Cl)c(O)cc2[C@H]2c3ccccc3CC[C@@H]21` the value was -19.8% (inactive); for `CC1COC2(c3ccccc3Cl)c3cc(Cl)ccc3NC(=O)CN12` (centres undefined), -14.7% (inactive).

Turning to `O=C1CN2CCOC2(c2ccccc2Cl)c2cc(Cl)ccc2N1` (centres undefined), the activity (max response) was -4.14% (inactive). With `CC1(C)CC/C(=C/c2ccc(Cl)cc2)C1(O)Cn1cncn1` (centres undefined), the activity (max response) is 3.72% (inactive). In the case of `CCC(=O)O[C@H]1CC[C@H]2[C@@H]3CCC4=CC(=O)CC[C@]4(C)[C@H]3CC[C@]12C`, the activity (max response) was -15% (inactive).

Regarding `CCOC(C(=O)OCCN(C)C)(c1ccccc1)c1ccccc1`, the activity (max response) was -0.322% (inactive). Turning to `O=C(N[C@H]1N=C(c2ccccc2F)c2cccc3c2N(CC3)C1=O)c1cc2ccccc2[nH]1`, the activity (max response) was 11.2% (inactive). As to `CC(C)[C@]12O[C@H]1[C@@H]1O[C@@]13[C@@]1(C)CCC4=C(COC4=O)[C@@H]1C[C@@H]1O[C@@]13C2=O`, the Potency is 0.141 µM (active). Regarding `CC1=C2[C@H]3OC(=O)[C@@H](C)[C@@H]3CC[C@@]2(C)C=CC1=O`, the activity (max response) is -9.75% (inactive). For `CC[n+]1c(-c2ccccc2)c2cc(N)ccc2c2ccc(N)cc21`, the Potency is 5.17 µM (active). Consider `CCC(=O)C(CCN(C)C)(c1ccccc1)c1ccccc1`, for which the activity (max response) is -1.08% (inactive).

The next experiment in a line: Cellular viability qHTS for adrenocortical cancer (ACC) cell line NCI-H295R (AID 1963990). Further: nearly all actives have a fitted effect of over 60% in size. The settings on record: CellTiter-Glo ATP luminescence, 48 h; series mostly up to 46.1 µM. The essentials: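 Viability of NCI-H295R after 48 h of treatment (final up to 46 uM) measured through cellular ATP luminescence.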
Take `CCCOC(=O)Cc1ccc(OCC(=O)N(CC)CC)c(OC)c1`: the Potency entry is “inactive”. In the case of `Clc1ccc(CSC(Cn2ccnc2)c2ccc(Cl)cc2Cl)cc1` (centres undefined), the Potency is 4.11 µM (active). On the same count and under the same terms, for `CC(Cc1ccc2c(c1)OCO2)NO` (centres undefined) the value was “inactive”. The same measure, in the same setting: for `CC(C)c1c(CN(C)C(C)Cc2ccccc2)n(C)n(-c2ccccc2)c1=O` (centres undefined) the value was “inactive”; for `Cc1ccc(-c2nc3ccc(C)cn3c2CC(=O)N(C)C)cc1`, “inactive”; for `CCCN1CCC[C@@H]2Cc3[nH]ncc3C[C@H]21`, “inactive”. Consider `COc1ccc2c(C(=O)c3ccc(Cl)cc3)c(C)n(CC(=O)O)c2c1`, for which the Potency entry is “inactive”. Still for that read-out and setting: for `C[C@]12CC[C@H](O)CC1=CC[C@@H]1[C@@H]2CC[C@]2(C)C(=O)CC[C@@H]12` the value was “inactive”; for `Oc1ccccc1-c1ccccc1`, “inactive”; for `Nc1ccc(N)cc1`, “inactive”.

Consider `CC(CCc1ccccc1)NC(C)C(O)c1ccc(O)cc1` (centres undefined), for which the Potency result is “inactive”.

In the case of `C[C@@H]1CC[C@H]2[C@@H](C)C(=O)O[C@@H]3O[C@@]4(C)CC[C@@H]1[C@]32OO4`, the Potency result is “inactive”.

Take `O=C(CCCN1CCC(n2c(=O)[nH]c3ccccc32)CC1)c1ccc(F)cc1`: the Potency result was “inactive”. Still for that read-out and setting: for `Nc1c(Cl)c(Cl)c(Cl)c(Cl)c1Cl` the value was “inactive”; for `COc1cc(C)[nH]c(=O)c1CNC(=O)c1c(C)n([C@H](C)C2CCN(CC(F)(F)F)CC2)c2ccccc12`, “inactive”; for `CCN[C@@H](C)Cc1ccccc1`, “inactive”. Same read-out and setting: for `CC1COC2(c3ccccc3Cl)c3cc(Cl)ccc3NC(=O)CN12` (centres undefined) the value was 23.1 µM (active). As to `CCOC(C(=O)OCCN(C)C)(c1ccccc1)c1ccccc1`, the Potency result was “inactive”. Still for that read-out and setting: for `CC1=C2[C@H]3OC(=O)[C@@H](C)[C@@H]3CC[C@@]2(C)C=CC1=O` the value was “inactive”. For the molecule `CC[n+]1c(-c2ccccc2)c2cc(N)ccc2c2ccc(N)cc21`, the Potency was 14.6 µM (active).
